From PubChem BioAssay (EPA / NIEHS)
Calls of active or inactive are those of the source. How the source made its calls: active means hit-call score of the fitted dose curve at least 0.9, where 1 is the maximum; inactive means score below 0.9.

Tests used:
[1] = read-out: Urokinase-type plasminogen activator receptor (uPAR), PLAUR (gene 5329); assay: BSK_BE3C_uPAR: BioMAP Diversity Plus: BE3C Assay for Urokinase-type plasminogen activator receptor (uPAR) Biomarker Activity (AID 2283039); conditions: primary human bronchial epithelial cells; actives raise or lower the signal;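 on outcome: uPAR protein level measured by ELISA on the cells; cells exposed to compound for one day before measurement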
Outline: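 A uPAR ELISA serves as the readout, taken 24 h after treating primary human bronchial epithelial cells. Responses in either direction are fitted against DMSO, which defines baseline activity.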

[2] = read-out: Interleukin-6 (IL6), IL6 (gene 3569); assay: BSK_CASM3C_IL6: BioMAP Diversity Plus: CASM3C Assay for Interleukin-6 (IL6) Biomarker Activity for (AID 2283040); conditions: primary human coronary artery smooth muscle cells; actives raise or lower the signal
[3] = read-out: Tissue plasminogen activator (tPA), PLAT (gene 5327); assay: BSK_BE3C_tPA: BioMAP Diversity Plus: BE3C Assay for Tissue plasminogen activator (tPA) Biomarker Activity (AID 2283041); conditions: primary human bronchial epithelial cells; actives raise or lower the signal;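 on outcome: tPA level quantified by ELISA one day after compound addition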
Outline: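 Bidirectional curve fitting relative to DMSO defined activity, with tPA detected by ELISA in chemically treated human bronchial epithelial primary cells at 24 hours.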

[4] = read-out: Interleukin-8 (IL8), CXCL8 (gene 3576); assay: BSK_CASM3C_IL8: BioMAP Diversity Plus: CASM3C Assay for Interleukin-8 (IL8) Biomarker Activity (AID 2283042); conditions: primary human coronary artery smooth muscle cells; actives raise or lower the signal;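 further: IL-8 protein level quantified by ELISA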
[5] = read-out: Human Leukocyte Antigen - DR isotype (HLADR), HLA-DRA (gene 3122); assay: BSK_CASM3C_HLADR: BioMAP Diversity Plus: CASM3C Assay for Human Leukocyte Antigen - DR isotype (HLADR) Biomarker Activity (AID 2283043); conditions: primary human coronary artery smooth muscle cells; actives raise or lower the signal;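 further: cell-surface HLA-DR protein level quantified by ELISA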
[6] = read-out: Macrophage colony-stimulating factor (MCSF), CSF1 (gene 1435); assay: BSK_CASM3C_MCSF: BioMAP Diversity Plus: CASM3C Assay for Macrophage colony-stimulating factor (MCSF) Biomarker Activity (AID 2283044); conditions: primary human coronary artery smooth muscle cells; actives raise or lower the signal;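 further: M-CSF protein amount quantified by ELISA after 24 h exposure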
[7] = read-out: Low-density lipoprotein receptor (LDLR), LDLR (gene 3949); assay: BSK_CASM3C_LDLR: BioMAP Diversity Plus: CASM3C Assay for Low-density lipoprotein receptor (LDLR) Biomarker Activity (AID 2283045); conditions: primary human coronary artery smooth muscle cells; actives raise or lower the signal;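 further: LDLR protein level on the cell surface quantified by ELISA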
[8] = read-out: Monocyte Chemoattractant Protein-1 (MCP1), CCL2 (gene 6347); assay: BSK_CASM3C_MCP1: BioMAP Diversity Plus: CASM3C Assay for Monocyte Chemoattractant Protein-1 (MCP1) Biomarker Activity (AID 2283046); conditions: primary human coronary artery smooth muscle cells; actives raise or lower the signal;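 further: MCP-1 level quantified by ELISA 24 h after dosing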
[9] = BSK_CASM3C_Proliferation: Cell Proliferation Assessment in the BioMAP Diversity Plus: CASM3C Assay (AID 2283047); conditions: primary human coronary artery smooth muscle cells;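 further: sulforhodamine B total protein stain as relative cell number at 560 nm; sub-confluent cells exposed 48 h before staining; fitted both ways against DMSO so gain or loss of cell number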
[10] = read-out: Monokine induced gamma interferon (MIG), CXCL9 (gene 4283); assay: BSK_CASM3C_MIG: BioMAP Diversity Plus: CASM3C Assay for Monokine induced gamma interferon (MIG) Biomarker Activity (AID 2283048); conditions: primary human coronary artery smooth muscle cells; actives raise or lower the signal;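 further: MIG protein level measured by ELISA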

Structure (SMILES) | outcome [1] | outcome [2] | outcome [3] | outcome [4] | outcome [5] | outcome [6] | outcome [7] | outcome [8] | AC50 [9] | outcome [10] | outcome [9] | AC50 [6] | AC50 [2] | AC50 [3] | AC50 [1] | AC50 [8] | AC50 [10] | AC50 [4] | AC50 [5] | AC50 [7]
CSC1=N[C@@](C)(c2ccccc2)C(=O)N1Nc1ccccc1 | inactive | inactive | inactive | inactive | inactive | inactive | inactive | inactive | 11.5 µM (active) | inactive |  |  |  |  |  |  |  |  |  | 
CCOP(=O)(SC(C)CC)N1CCSC1=O (stereo not given) | inactive | inactive | inactive | inactive | inactive | inactive | inactive | inactive |  | inactive | inactive |  |  |  |  |  |  |  |  | 
CC(C)N(C(=O)SCC(Cl)=C(Cl)Cl)C(C)C | inactive | inactive | inactive | inactive | inactive |  | inactive | inactive | 37.1 µM (active) | inactive |  | 34.4 µM (active) |  |  |  |  |  |  |  | 
CCOP(=S)(OCC)Oc1ccc2c(C)c(Cl)c(=O)oc2c1 | inactive | inactive | inactive | inactive | inactive | inactive | inactive | inactive | 20 µM (active) | inactive |  |  |  |  |  |  |  |  |  | 
CCOC(=O)COc1cc(-c2nn(C)c(OC(F)F)c2Cl)c(F)cc1Cl | inactive | inactive | inactive | inactive | inactive | inactive | inactive | inactive |  | inactive | inactive |  |  |  |  |  |  |  |  | 
CCCSP(=O)(OCC)Oc1ccc(Br)cc1Cl (stereo not given) | inactive |  |  | inactive | inactive | inactive | inactive | inactive | 32.1 µM (active) | inactive |  |  | 23 µM (active) | 13.4 µM (active) |  |  |  |  |  | 
CCOP(=S)(OCC)Oc1ccc([N+](=O)[O-])cc1 | inactive | inactive | inactive | inactive | inactive | inactive | inactive | inactive |  | inactive | inactive |  |  |  |  |  |  |  |  | 
CSc1nc(NC(C)C)nc(NC(C)C)n1 | inactive | inactive | inactive | inactive | inactive | inactive | inactive | inactive |  | inactive | inactive |  |  |  |  |  |  |  |  | 
Nc1nc(N)nc(NC2CC2)n1 | inactive | inactive | inactive | inactive | inactive | inactive | inactive | inactive |  | inactive | inactive |  |  |  |  |  |  |  |  | 
CC(COc1ccc(Oc2ccccc2)cc1)Oc1ccccn1 (stereo not given) | inactive | inactive | inactive | inactive | inactive | inactive | inactive | inactive | 31.8 µM (active) | inactive |  |  |  |  |  |  |  |  |  | 
COc1cccc(C(=O)NN(C(=O)c2cc(C)cc(C)c2)C(C)(C)C)c1C | inactive | inactive | inactive | inactive | inactive | inactive | inactive | inactive |  | inactive | inactive |  |  |  |  |  |  |  |  | 
O=C(O)c1cc(Oc2ccc(C(F)(F)F)cc2Cl)ccc1[N+](=O)[O-] | inactive | inactive | inactive | inactive | inactive | inactive | inactive | inactive |  | inactive | inactive |  |  |  |  |  |  |  |  | 
CCCOc1nn(C(=O)NS(=O)(=O)c2ccccc2C(=O)OC)c(=O)n1C |  | inactive | inactive | inactive | inactive | inactive | inactive | inactive |  | inactive | inactive |  |  |  | 1.32 µM (active) |  |  |  |  | 
CNC(=O)ON=C(SC)C(=O)N(C)C | inactive | inactive | inactive | inactive | inactive | inactive | inactive | inactive |  | inactive | inactive |  |  |  |  |  |  |  |  | 
CN(C)C(=O)Nc1cccc(C(F)(F)F)c1 | inactive | inactive | inactive | inactive | inactive | inactive | inactive | inactive |  | inactive | inactive |  |  |  |  |  |  |  |  | 
C#CC(C)(C)NC(=O)c1cc(Cl)cc(Cl)c1 | inactive | inactive | inactive | inactive | inactive | inactive | inactive | inactive |  | inactive | inactive |  |  |  |  |  |  |  |  | 
Nc1c(Cl)cc([N+](=O)[O-])cc1Cl | inactive | inactive | inactive | inactive | inactive | inactive | inactive | inactive |  | inactive | inactive |  |  |  |  |  |  |  |  | 

Structure (SMILES) | outcome [1] | outcome [2] | outcome [3] | outcome [4] | outcome [5] | outcome [6] | outcome [7] | outcome [8] | AC50 [9] | outcome [10] | outcome [9] | AC50 [6] | AC50 [2] | AC50 [3] | AC50 [1] | AC50 [8] | AC50 [10] | AC50 [4] | AC50 [5] | AC50 [7]
CCCSP(=O)(OCC)SCCC | inactive | inactive | inactive | inactive | inactive | inactive | inactive | inactive |  | inactive | inactive |  |  |  |  |  |  |  |  | 
CC1(C(=O)Nc2ccc(O)c(Cl)c2Cl)CCCCC1 | inactive | inactive | inactive | inactive | inactive | inactive | inactive | inactive |  | inactive | inactive |  |  |  |  |  |  |  |  | 
CCOP(=S)(OCC)OC(Cl)C(Cl)(Cl)Cl (stereo not given) | inactive |  | inactive | inactive | inactive | inactive | inactive | inactive | 37 µM (active) | inactive |  |  | 20 µM (active) |  |  |  |  |  |  | 
CNC(=O)Oc1cccc2c1OC(C)(C)O2 | inactive | inactive | inactive | inactive | inactive | inactive | inactive | inactive |  | inactive | inactive |  |  |  |  |  |  |  |  | 
CCCOCC(=Nc1ccc(Cl)cc1C(F)(F)F)n1ccnc1 |  | inactive |  | inactive | inactive | inactive | inactive |  | 32.7 µM (active) |  |  |  |  | 32.8 µM (active) | 32.8 µM (active) | 26 µM (active) | 20 µM (active) |  |  | 
CCC(=NOC/C=C/Cl)C1=C(O)CC(C2CCOCC2)CC1=O (stereo not given) | inactive | inactive | inactive | inactive | inactive | inactive | inactive | inactive |  | inactive | inactive |  |  |  |  |  |  |  |  | 
O=c1ccc(=O)[nH][nH]1 | inactive | inactive | inactive | inactive | inactive | inactive | inactive | inactive |  | inactive | inactive |  |  |  |  |  |  |  |  | 
N#CSCSC#N | inactive |  | inactive |  |  |  | inactive |  | 2.16 µM (active) |  |  | 16.1 µM (active) | 14.4 µM (active) |  |  | 20.5 µM (active) | 14.1 µM (active) | 16.1 µM (active) | 21.4 µM (active) | 
COc1ccc(C(=CC(=O)N2CCOCC2)c2ccc(Cl)cc2)cc1OC | inactive | inactive | inactive | inactive | inactive |  | inactive |  |  | inactive | inactive | 2.5 µM (active) |  |  |  | 6.65 µM (active) |  |  |  | 
CN1COCN(Cc2cnc(Cl)s2)C1=N[N+](=O)[O-] | inactive | inactive | inactive | inactive | inactive | inactive | inactive | inactive |  | inactive | inactive |  |  |  |  |  |  |  |  | 
CCCCOC(=O)[C@@H](C)Oc1ccc(Oc2ccc(C#N)cc2F)cc1 |  | inactive | inactive | inactive | inactive | inactive | inactive | inactive |  | inactive | inactive |  |  |  | 0.811 µM (active) |  |  |  |  | 
CCc1cccc(CC)c1N(COC)C(=O)CCl | inactive | inactive | inactive | inactive | inactive | inactive | inactive | inactive |  | inactive | inactive |  |  |  |  |  |  |  |  | 
COP(=O)(NC(C)=O)SC (stereo not given) | inactive | inactive | inactive | inactive | inactive | inactive | inactive | inactive |  | inactive | inactive |  |  |  |  |  |  |  |  | 
COc1cc(OC)nc(Sc2cccc(Cl)c2C(=O)O)n1 | inactive | inactive | inactive | inactive | inactive | inactive | inactive | inactive |  | inactive | inactive |  |  |  |  |  |  |  |  | 
CCOP(=O)(OCC)Oc1cc(C)nc(C(C)C)n1 | inactive | inactive | inactive | inactive | inactive | inactive |  | inactive |  | inactive | inactive |  |  |  |  |  |  |  |  | 20 µM (active)
CNc1cnn(-c2cccc(C(F)(F)F)c2)c(=O)c1Cl | inactive | inactive | inactive | inactive | inactive | inactive | inactive | inactive |  | inactive | inactive |  |  |  |  |  |  |  |  | 
CCCCSP(=O)(SCCCC)SCCCC | inactive | inactive | inactive | inactive | inactive |  | inactive | inactive | 36.8 µM (active) | inactive |  | 29.4 µM (active) |  |  |  |  |  |  |  | 
